Screen size: about 300,000 compounds; about 3,200 (1.1%) were called active. No stated cut-off is given here; in the data, active means inhibition above about 75%; inconclusive means no clear call, values can overlap the other calls; inactive means below that; tested in HMLE shEcad cells. The full list was thinned out, with actives kept by preference.
Experiment: growth suppression of cancer stem-like cells – cell-based, luminescence, primary screen (AID 2717)
Conditions: cancer stem cell-like cells viability, at 7.5 µM, stronger effect = higher value
For `O=C1NC(=O)N(CCc2ccc(F)cc2)C(=O)/C1=C/C=C/c1ccccc1`, the inhibition was 89.8% (active). In the case of `N=c1ccccn1Cc1ccccc1`, the inhibition is reported as 1.97% (inactive). With `O=C1NC(=O)N(Cc2ccco2)C(=O)/C1=C\c1ccc(-c2ccc(F)cc2)o1` the inhibition was -3.26% (inactive). With `C[C@]12CCC3C(CC[C@H]4C[C@@H](O)CC[C@]34C)C1CC[C@@H]2O` (stereo not given in full) the inhibition was -19.5% (inactive). In the case of `CC(Cc1ccccc1)NCCC(c1ccccc1)c1ccccc1` (stereo not given), the inhibition is reported as 86.3% (active). In the case of `CCCCCCCCCCCCn1ccc(=N)cc1`, the inhibition is reported as 102% (active). For `COC(=O)C1=C(c2c(C)noc2C)C[C@@H]2CC[C@H]1N2C(=O)NCc1ccc2c(c1)OCO2`, the inhibition was 2.81% (inactive). In the case of `COC(=O)C1=C(c2ccc(Cl)c(C(F)(F)F)c2)C[C@@H]2CC[C@H]1N2C(=O)NC1CC1`, the inhibition is reported as -14.7% (inactive). With `O=C(O)C1CSC(c2cccnc2)N1` (stereo not given) the inhibition was -4.58% (inactive). With `Cc1ccc(P(=S)(c2ccc(C)o2)N2CCOCC2)o1` the inhibition was 76.5% (active). With `COc1ccc(-c2nn(CCC#N)cc2C(=O)O)cc1` the inhibition was 1.09% (inactive). For `O=C1C2(Cl)C3(Cl)C4(Cl)C(Cl)(Cl)C5(Cl)C3(Cl)C1(Cl)C5(Cl)C24Cl` (stereo not given), the inhibition was 101% (active). For `CCC1(C)CC(CCNCc2ccc(N(C)C)cc2)(c2ccc(F)cc2)CCO1` (stereo not given), the inhibition was 15% (inactive). In the case of `COC(=O)C1=C(c2cccc(OCc3ccccc3)c2)C[C@@H]2CC[C@H]1N2C(=O)NCc1ccc(Br)cc1`, the inhibition is reported as 30% (inactive). With `C[C@]12CCC3C(CC[C@H]4C[C@@H](O)CC[C@]34C)C1C[C@@H](O)[C@H]2O` (stereo not given in full) the inhibition was -9.01% (inactive). In the case of `COC(=O)C1=C(c2ccccc2OCc2ccccc2)C[C@@H]2CC[C@H]1N2C(=O)NCc1ccc(OC)cc1`, the inhibition is reported as 6.19% (inactive). In the case of `CC(Cc1cccs1)NCc1ccc(Cl)cc1` (stereo not given), the inhibition is reported as -5.86% (inactive). For `COC(=O)C1=C(c2ccc(F)cc2OCc2ccccc2)C[C@@H]2CC[C@H]1N2C(=O)NCc1ccc2[nH]ccc2c1`, the inhibition was 9.97% (inactive). In the case of `COc1ccc(Br)cc1CNCCc1cccc(Cl)c1`, the inhibition is reported as 35.5% (inactive). For `COC(=O)C1=C(c2ccc(F)cc2OCc2ccccc2)C[C@@H]2CC[C@H]1N2C(=O)NCc1ccc(Cl)cc1`, the inhibition was 15.5% (inactive). With `Nc1ccc([N+](=O)[O-])cc1` the inhibition was 22.2% (inactive). In the case of `C[C@]12CC[C@H](O)CC1=C([N+](=O)[O-])CC1C2CC[C@@]2(C)C1CC[C@@H]2O` (stereo not given in full), the inhibition is reported as 19.8% (inactive). For `O=C(O)COc1ccccc1/C=C1\C(=O)NC(=O)N(CCC2=CCCCC2)C1=O`, the inhibition was -7.06% (inactive). With `Cc1ccc(-n2c(C)cc(/C=C3\C(=O)NC(=O)N(C)C3=O)c2C)cc1C` the inhibition was -18.6% (inactive). With `CC(Cc1ccccc1)NC=O` (stereo not given) the inhibition was -4.89% (inactive). In the case of `CC(=O)NC(=O)NC(C)Cc1ccccc1` (stereo not given), the inhibition is reported as -9.41% (inactive). For `C[C@]12CC[C@H](O)C[C@H]1CC[C@@H]1C2CC[C@]2(C)[C@@H](C3=CC(=O)OC3)[C@@H](O)C[C@]12O` (stereo not given in full), the inhibition was 85% (active). With `COC(=O)C1=C(c2ccc(-c3ccccc3)c(F)c2)C[C@@H]2CC[C@H]1N2C(=O)NCc1ccc(F)cc1` the inhibition was 36.3% (inactive). For `N#Cc1ccc(Cn2cc(C(=O)c3ccco3)c3ccccc32)cc1`, the inhibition was 6.82% (inactive). With `CCC(=O)c1ccc(OCC(=O)N2CCN(CC(=O)Nc3ccc(C)cc3)CC2)cc1` the inhibition was -4.41% (inactive).

Source: PubChem BioAssay AID2717 (Broad Institute, 2010)
